The results in this text go back to PubChem BioAssay.

A number with no mark means an inactive call. For some of these results: Potency and affinity values are given separately. Activity calls are given as the source filed them. Unless noted, the rule behind the calls is not given here.

The nature of experiment [1]: antimalarial activity against Dd2 strain (AID 2302;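 active = growth inhibition above 50% at the single 2 µM test dose, taken to imply half-maximal potency below 2 µM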;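 note: 0% = DMSO untreated growth and 100% = chloroquine plus artemisinin killed control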). The following applies: P. falciparum Dd2 in RBCs, LDH growth readout, 72 h; at 2 µM; active compounds read high.
A short description of experiment [2]: human hepatoma cell viability loss – ATP luminescence, cytotoxicity control for P. falciparum antimalarial project, primary screen (AID 2303;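 active = inhibition above 50%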;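 note: 0% = DMSO wells and 100% = digitonin-killed cells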). To be noted: HepG2 viability, 24-48 h, at 10 µM, active compounds read high.
Experiment [3] deals with L-lactate dehydrogenase (Plasmodium falciparum (isolate CDC / Honduras)) (UniProt Q27743). The experiment in a line: PfLDH activity inhibition – cell lysate, 3D7 strain, counter-screen for P. falciparum growth inhibition project (AID 2304).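 Note: 0% = vehicle and 100% = reference inhibitor.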 To be noted: P. falciparum 3D7 crude extract, LDH APAD/NBT absorbance; at 2 µM; active compounds read high.
Chain of L-lactate dehydrogenase (Plasmodium falciparum (isolate CDC / Honduras)) (Q27743 whole entry, looked up): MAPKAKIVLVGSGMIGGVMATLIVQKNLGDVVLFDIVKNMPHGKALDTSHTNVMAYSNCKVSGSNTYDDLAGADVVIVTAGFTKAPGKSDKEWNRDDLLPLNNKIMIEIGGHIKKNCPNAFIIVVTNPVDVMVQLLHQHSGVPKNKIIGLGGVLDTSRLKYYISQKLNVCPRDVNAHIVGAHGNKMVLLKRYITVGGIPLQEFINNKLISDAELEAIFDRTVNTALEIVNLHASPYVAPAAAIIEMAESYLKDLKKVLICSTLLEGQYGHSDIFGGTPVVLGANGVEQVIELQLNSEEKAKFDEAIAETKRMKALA
The nature of experiment [4]: inhibition of 3D7 malaria parasite growth – strain 3D7 (AID 2306).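 Note: 0% = DMSO wells and 100% = chloroquine plus artemisinin control wells.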 To be noted: P. falciparum 3D7 erythrocytic growth, LDH absorbance, 72 h; at 2 µM; active compounds read high.
Experiment [5] deals with Calcium-dependent protein kinase 1 (Plasmodium falciparum (isolate 3D7)) (UniProt P62344). The experiment in a line: PfCDPK1 kinase inhibitors, biochemical, TCAMS library (AID 1159585; cut-off not given, nearly all actives have IC50 up to about 0.98 µM;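 note: inhibitors leave more ATP so luminescence rises with inhibition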). The following applies: recombinant PfCDPK1, Kinase-Glo ATP depletion luminescence.
Chain of Calcium-dependent protein kinase 1 (Plasmodium falciparum (isolate 3D7)) (P62344 whole entry, looked up): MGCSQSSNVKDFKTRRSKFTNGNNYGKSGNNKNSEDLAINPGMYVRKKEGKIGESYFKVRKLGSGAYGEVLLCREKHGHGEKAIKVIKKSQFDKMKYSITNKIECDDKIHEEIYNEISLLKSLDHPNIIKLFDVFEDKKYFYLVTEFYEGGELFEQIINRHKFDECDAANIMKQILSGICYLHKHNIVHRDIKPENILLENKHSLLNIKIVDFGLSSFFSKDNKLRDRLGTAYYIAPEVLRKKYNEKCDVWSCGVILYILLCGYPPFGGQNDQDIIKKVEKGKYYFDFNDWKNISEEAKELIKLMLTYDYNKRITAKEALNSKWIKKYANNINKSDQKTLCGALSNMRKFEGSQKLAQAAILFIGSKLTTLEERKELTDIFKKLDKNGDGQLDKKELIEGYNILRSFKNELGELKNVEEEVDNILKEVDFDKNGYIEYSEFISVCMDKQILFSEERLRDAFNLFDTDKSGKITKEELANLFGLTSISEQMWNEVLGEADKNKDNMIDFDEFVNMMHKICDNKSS
In experiment [6] the target is Plasmodium falciparum protein kinase 6 (PK6, PF3D7_1337100) (UniProt Q8IDW1). Briefly: PfPK6 kinase inhibitors, biochemical, TCAMS library (AID 1159586). To be noted: recombinant PfPK6, Kinase-Glo ATP depletion luminescence.
Chain of Plasmodium falciparum protein kinase 6 (PK6, PF3D7_1337100) (Q8IDW1 1-305): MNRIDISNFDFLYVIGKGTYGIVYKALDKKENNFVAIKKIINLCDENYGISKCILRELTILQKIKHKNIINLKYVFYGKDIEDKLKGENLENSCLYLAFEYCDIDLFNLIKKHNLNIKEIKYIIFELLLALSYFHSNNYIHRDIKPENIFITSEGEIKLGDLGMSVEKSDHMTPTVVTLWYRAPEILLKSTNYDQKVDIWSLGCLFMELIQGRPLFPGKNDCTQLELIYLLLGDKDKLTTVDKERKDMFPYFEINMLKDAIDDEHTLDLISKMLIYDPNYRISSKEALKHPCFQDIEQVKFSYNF
In experiment [7] the target is Protein kinase 7 (PK7), Plasmodium falciparum 3D7 (PF3D7_0213400) (UniProt Q7YTF7). Briefly: inhibition of Plasmodium PK7 catalytic activity – biochemical, TCAMS antimalarial set, Kinase-Glo luminescence (AID 1159587). The following applies: recombinant PfPK7, Kinase-Glo ATP depletion luminescence.
Chain of Protein kinase 7 (PK7), Plasmodium falciparum 3D7 (PF3D7_0213400) (Q7YTF7 1-343): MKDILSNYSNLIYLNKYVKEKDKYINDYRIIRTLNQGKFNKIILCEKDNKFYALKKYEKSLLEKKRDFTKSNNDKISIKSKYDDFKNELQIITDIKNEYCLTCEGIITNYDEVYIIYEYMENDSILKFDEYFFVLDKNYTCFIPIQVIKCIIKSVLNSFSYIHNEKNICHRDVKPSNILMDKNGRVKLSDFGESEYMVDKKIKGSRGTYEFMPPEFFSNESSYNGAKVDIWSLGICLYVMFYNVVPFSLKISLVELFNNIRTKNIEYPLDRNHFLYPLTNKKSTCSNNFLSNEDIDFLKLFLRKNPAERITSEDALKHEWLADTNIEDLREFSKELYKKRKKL
The target in experiment [8] is Calcium-dependent protein kinase 4 (Plasmodium falciparum (isolate 3D7)) (UniProt Q8IBS5). The experiment in a line: PfCDPK4 kinase inhibitors, biochemical, TCAMS library (AID 1159588; cut-off not given, nearly all actives have IC50 up to about 0.91 µM). To be noted: recombinant PfCDPK4, Kinase-Glo ATP depletion luminescence.
Chain of Calcium-dependent protein kinase 4 (Plasmodium falciparum (isolate 3D7)) (Q8IBS5 whole entry, looked up): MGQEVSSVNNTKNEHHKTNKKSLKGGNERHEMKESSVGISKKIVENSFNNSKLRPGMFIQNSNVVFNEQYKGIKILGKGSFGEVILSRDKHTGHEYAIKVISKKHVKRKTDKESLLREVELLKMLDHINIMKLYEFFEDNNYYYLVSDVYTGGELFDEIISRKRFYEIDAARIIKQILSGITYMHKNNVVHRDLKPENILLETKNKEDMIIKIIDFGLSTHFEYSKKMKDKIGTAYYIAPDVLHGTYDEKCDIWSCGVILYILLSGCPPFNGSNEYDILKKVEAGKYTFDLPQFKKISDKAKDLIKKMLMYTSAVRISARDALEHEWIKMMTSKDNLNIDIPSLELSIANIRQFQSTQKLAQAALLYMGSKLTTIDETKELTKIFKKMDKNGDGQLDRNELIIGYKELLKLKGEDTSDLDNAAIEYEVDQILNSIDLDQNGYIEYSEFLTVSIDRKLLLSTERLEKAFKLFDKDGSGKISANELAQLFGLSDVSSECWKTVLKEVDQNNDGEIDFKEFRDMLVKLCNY

For `CCCCCN1CCCC1CNS(=O)(=O)c1ccc(C(=O)Nc2ccc(C(F)(F)F)cc2)cc1` (stereo not given), the growth inhibition in experiment [1] was -3%; in experiment [4], 87% (active). Further, the inhibition in experiment [2] is 19%; in experiment [3] it was -2%. Also, the outcome in experiment [5], in experiment [6], in experiment [7] and in experiment [8] was inactive.

On to `Cc1ccc(-c2noc(=O)n2CC(=O)Nc2ccccc2-c2ccccc2)cc1`, for which the growth inhibition in experiment [1] was 86% (active); in experiment [4], 100% (active). For the same compound, the inhibition in experiment [2] was -1%; in experiment [3] it was 2%. Further, the result in experiment [5], in experiment [6], in experiment [7] and in experiment [8] was inactive.

For the compound `COc1cc2nc(N3CCC(CNC(=O)c4ccc(-c5ccc(C(=O)N(C)C)cc5OCCN(C)C)cc4)CC3)nc(N)c2cc1OC`, the growth inhibition in experiment [1] was -1%; in experiment [4], 95% (active). Further, the inhibition in experiment [2] was -1%; in experiment [3], -6%. Further, the outcome in experiment [5], in experiment [6], in experiment [7] and in experiment [8] was inactive.

As to `Cc1cc(Nc2ccc3ccccc3c2)n2ncnc2n1`, the growth inhibition was 95% (active) in experiment [1] and 96% (active) in experiment [4]. Further, the inhibition in experiment [2] is 11%; in experiment [3], -2%. Also, the outcome in experiment [5], in experiment [6], in experiment [7] and in experiment [8] was inactive.

For `O=C(NCCNc1ccnc(NCc2ccc(F)cc2)n1)c1cc2ccccc2s1`, the growth inhibition was 17% in experiment [1] and 99% (active) in experiment [4]. The inhibition is 6% in experiment [2] and -5% in experiment [3]. In addition, the result in experiment [5], in experiment [6], in experiment [7] and in experiment [8] was inactive.

In the case of `CCOc1cc(C)ccc1C1CCN(CCN2CCC(CNC(=O)c3ccc(-c4ccc(C(F)(F)F)cc4)cc3)CC2)CC1`, the growth inhibition is 89% (active) in experiment [1] and 98% (active) in experiment [4]. Besides, the inhibition in experiment [2] was 53% (active); in experiment [3], -2%. Also, the outcome in experiment [5], in experiment [6], in experiment [7] and in experiment [8] was inactive.

Consider `Cc1cc(N2CCC(NS(=O)(=O)c3cccc4cccnc34)CC2)nc(Nc2cccc(C#N)c2)n1`, for which the figures for the growth inhibition in experiment [1] and in experiment [4] were 87% (active) and 98% (active), respectively. In addition, the inhibition in experiment [2] was 12%; in experiment [3] it was -3%. In addition, the result in experiment [5], in experiment [6], in experiment [7] and in experiment [8] was inactive.

Take `CC(=O)Nc1ccc(C(=O)Nc2cccc(-c3cccc(-c4nc5ccccc5[nH]4)c3)c2)cn1`: the growth inhibition is 100% (active) in experiment [1] and 101% (active) in experiment [4]. Besides, the inhibition in experiment [2] is 3%; in experiment [3], -2%. Also, the result in experiment [5], in experiment [6], in experiment [7] and in experiment [8] was inactive.

Regarding `CC(C)c1cccc(C(NC(=O)[C@H]2Cc3ccccc3CN2C(=O)c2cccc(N3CCOCC3)c2)C2CCCC2)c1` (stereo not given in full), the growth inhibition in experiment [1] is 96% (active); in experiment [4] it was 94% (active). Also, the inhibition in experiment [2] is 3%; in experiment [3], 1%. For the same compound, the outcome in experiment [5], in experiment [6], in experiment [7] and in experiment [8] was inactive.

As to `COc1ccc(CNC2CCN(c3ccc(NC(=O)c4cccc(Cl)c4)cc3)CC2)cc1OC`, the growth inhibition in experiment [1] was 13%; in experiment [4], 96% (active). The figures for the inhibition in experiment [2] and in experiment [3] were 26% and 6%, respectively. For the same compound, the result in experiment [5], in experiment [6], in experiment [7] and in experiment [8] was inactive.

For `CCOc1cc(Cc2cnc(N)nc2N)cc(OCC)c1-n1cccc1`, the growth inhibition in experiment [1] is -1%; in experiment [4], 98% (active). In addition, the inhibition in experiment [2] was -1%; in experiment [3] it was -2%. Moreover, the outcome in experiment [5], in experiment [6], in experiment [7] and in experiment [8] was inactive.

On to `Cc1[nH]c(C)c(-c2ccc(OCCCCSc3ccncc3)cc2)c(=O)c1Br`, for which the growth inhibition in experiment [1] and in experiment [4] was 97% (active) throughout. Further, the values for the inhibition in experiment [2] and in experiment [3] were -3% and -2%, respectively. Further, the outcome in experiment [5], in experiment [6], in experiment [7] and in experiment [8] was inactive.

Turning to `CC(Cc1ccc(NS(=O)(=O)c2ccc(CC(C)NCCc3cccc(Cl)c3)cc2)cc1)NCCc1cccc(Cl)c1` (stereo not given), the values for the growth inhibition in experiment [1] and in experiment [4] were 38% and 100% (active), respectively. Also, the figures for the inhibition in experiment [2] and in experiment [3] were 12% and 4%, respectively. Besides, the outcome in experiment [5], in experiment [6], in experiment [7] and in experiment [8] was inactive.

Turning to `COc1cccc(NC(=O)N2CCOC(CCN3CCC4(CCc5ccccc54)CC3)(c3ccc(Cl)c(Cl)c3)C2)c1` (stereo not given), the growth inhibition is 72% (active) in experiment [1] and 94% (active) in experiment [4]. In addition, the inhibition was 97% (active) in experiment [2] and 5% in experiment [3]. Besides, the outcome in experiment [5], in experiment [6], in experiment [7] and in experiment [8] was inactive.

For `O=C(Nc1cccc(-c2cccc(-c3nc4ccc(F)cc4[nH]3)c2)c1)Nc1ccc(F)c(F)c1F`, the growth inhibition in experiment [1] and in experiment [4] was 100% (active) throughout. In addition, the inhibition in experiment [2] was 83% (active); in experiment [3], 4%. Also, the outcome in experiment [5], in experiment [6], in experiment [7] and in experiment [8] was inactive.

For `C=C(C)COc1ccc(-c2n[nH]c(C(F)(F)F)c2-c2ccccc2OC)c(O)c1`, the growth inhibition in experiment [1] was 72% (active); in experiment [4] it was 98% (active). Besides, the inhibition in experiment [2] was 19%; in experiment [3], -5%. The result in experiment [5], in experiment [6], in experiment [7] and in experiment [8] was inactive.

For the compound `COc1cc(N)cc2sc(N)nc12`, the growth inhibition in experiment [1] and in experiment [4] was 99% (active) in each case. The inhibition in experiment [2] is 0%; in experiment [3] it was -2%. Moreover, the result in experiment [5], in experiment [6], in experiment [7] and in experiment [8] was inactive.

Regarding `CCCOC(=O)C1=C(C)NC2=C(C(=O)CC(c3ccc(OC)c(OC)c3)C2)C1c1cccc(O)c1` (stereo not given), the growth inhibition was 99% (active) in experiment [1] and 100% (active) in experiment [4]. Also, the inhibition was -10% in experiment [2] and -2% in experiment [3]. The result in experiment [5], in experiment [6], in experiment [7] and in experiment [8] was inactive.

`CCCCCCCN1CC[C@@H](CCCc2ccnc3ccc(OCCN4CCOCC4)cc23)[C@@H](CC)C1`: the growth inhibition in experiment [1] was 3%; in experiment [4], 89% (active). Moreover, the inhibition was 14% in experiment [2] and 0% in experiment [3]. Further, the outcome in experiment [5], in experiment [6], in experiment [7] and in experiment [8] was inactive.

For the compound `CN(C)CCCNC(=O)c1ccccc1Sc1ccccc1C#N`, the growth inhibition in experiment [1] was 3%; in experiment [4] it was 89% (active). Moreover, the inhibition in experiment [2] was 11%; in experiment [3] it was 2%. The outcome in experiment [5], in experiment [6], in experiment [7] and in experiment [8] was inactive.
